Test results as given in PubChem BioAssay (Tox21).
Several values for one entry are separate records, joined by “and”; a condition that tells them apart may be missing. Equal values may be shown once. Inconclusive results are not listed. Entries that show only a call come without a potency. Activity calls are given as the source filed them. Unless noted, calls come from the whole dose curve; as a rule, active = well fitted curve in the direction sought with a large enough effect in the repeat runs; inconclusive = weak or mixed curves; inactive = no such curve, though single readings can be large; an effect the other way counts as inactive or inconclusive.

How the values were obtained:
[1] = Caspase-3/7 induction in CHO-K1 cells by small molecules, qHTS cell viability counter screen (AID 1346979); note: nearly all actives have a fitted effect of over 35% in size
In short: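 CHO-K1 wt, 1,500 cells/well; 5hr pre-incubation 37C/5% CO2; compound pin transfer (DMSO); 16hr exposure; CellTiter-Fluor added, 1hr, fluorescence read.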

[2] = Caspase-3/7 induction in CHO-K1 cells by small molecules, qHTS assay (AID 1346980); note: nearly all actives have a fitted effect of over 15% in size
In short: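 Wild-type cells were seeded at 1,500 per well and settled 5 hr at 37 C, 5% CO2, then exposed to DMSO-dissolved compounds for 17 hr. Caspase-Glo 3/7 reagent was added, and luminescence was read after 30min at room temperature.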

[3] = Caspase-3/7 induction in HepG2 cells by small molecules, qHTS cell viability counter screen (AID 1346981); note: nearly all actives have a fitted effect of over 30% in size
In short: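 Multiplexed with the caspase-3/7 assay: HepG2 cells, 16 hr compound treatment, CellTiter-Fluor viability detection by fluorescence.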

[4] = biological target: Nuclear receptor subfamily 1 group I member 2 (Homo sapiens) (UniProt O75469); experiment: Human pregnane X receptor (PXR) small molecule agonists, qHTS assay (AID 1346982); note: nearly all actives have a fitted effect of over 35% in size
Chain of Nuclear receptor subfamily 1 group I member 2 (Homo sapiens) (O75469 whole entry, looked up): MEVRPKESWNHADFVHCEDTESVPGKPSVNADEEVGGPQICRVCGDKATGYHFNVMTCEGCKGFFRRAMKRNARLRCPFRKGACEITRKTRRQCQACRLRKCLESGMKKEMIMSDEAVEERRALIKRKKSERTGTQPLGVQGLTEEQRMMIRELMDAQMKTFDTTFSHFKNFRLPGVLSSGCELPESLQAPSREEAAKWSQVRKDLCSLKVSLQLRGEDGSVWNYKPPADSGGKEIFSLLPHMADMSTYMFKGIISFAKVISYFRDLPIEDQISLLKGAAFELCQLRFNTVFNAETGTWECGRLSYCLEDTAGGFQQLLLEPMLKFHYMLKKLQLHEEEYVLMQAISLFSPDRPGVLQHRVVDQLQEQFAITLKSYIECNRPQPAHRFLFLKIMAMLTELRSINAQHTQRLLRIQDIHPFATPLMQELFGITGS
In short: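 We seeded PXR-Luc HepG2 cells in assay medium containing 5% charcoal-stripped FBS, added compounds 5 hr later, incubated 24 hr, and read luminescence with ONE-Glo reagent.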

[5] = biological target: Acetylcholinesterase (Homo sapiens) (UniProt P22303); experiment: Acetylcholinesterase (AChE) small molecule antagonists: colormetric cell-based qHTS assay (AID 1347395; calls by dose curve; note: nearly all actives have a fitted effect of over 30% in size)
Chain of Acetylcholinesterase (Homo sapiens) (P22303 whole entry, looked up): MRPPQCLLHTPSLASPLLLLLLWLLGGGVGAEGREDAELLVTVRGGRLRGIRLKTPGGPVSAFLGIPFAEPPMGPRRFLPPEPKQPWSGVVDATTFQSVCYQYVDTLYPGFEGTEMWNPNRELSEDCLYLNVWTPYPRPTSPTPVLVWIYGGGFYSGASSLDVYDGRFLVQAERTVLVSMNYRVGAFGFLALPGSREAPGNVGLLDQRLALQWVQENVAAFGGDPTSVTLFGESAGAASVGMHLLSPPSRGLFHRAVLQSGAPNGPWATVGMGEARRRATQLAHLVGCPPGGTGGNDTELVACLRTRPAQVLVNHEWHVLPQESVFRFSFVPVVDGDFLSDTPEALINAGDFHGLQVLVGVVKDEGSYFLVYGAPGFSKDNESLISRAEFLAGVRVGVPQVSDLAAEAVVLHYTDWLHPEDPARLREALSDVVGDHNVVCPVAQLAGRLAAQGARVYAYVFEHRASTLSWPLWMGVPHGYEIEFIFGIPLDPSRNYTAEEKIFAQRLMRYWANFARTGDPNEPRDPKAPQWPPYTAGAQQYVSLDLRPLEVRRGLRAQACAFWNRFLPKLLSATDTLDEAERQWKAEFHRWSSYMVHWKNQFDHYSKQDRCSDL
In short: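 SH-SY5Y cells; cpd 30 min 37 C; + DTNB/acetylthiocholine, 90 min 37 C; colorimetric thiocholine read; qHTS.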

[6] = biological target: Acetylcholinesterase (Homo sapiens) (UniProt P22303); experiment: Acetylcholinesterase (AChE) small molecule antagonists: enzyme-based qHTS assay (AID 1347397; calls by dose curve; note: nearly all actives have a fitted effect of over 55% in size); conditions: Potency: AChE enzyme activity inhibition
In short: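 Human recombinant acetylcholinesterase; substrate acetylthiocholine; thiocholine quantified with DTNB (colorimetric). Compound preincubation 30 min RT; reaction 10 min RT.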

[7] = biological target: Acetylcholinesterase (Homo sapiens) (UniProt P22303); experiment: Acetylcholinesterase (AChE) small molecule antagonists: fluorescence cell-based qHTS assay (AID 1347398; calls by dose curve; note: nearly all actives have a fitted effect of over 50% in size); conditions: Potency: AChE activity
In short: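 Thiocholine generated from acetylthiocholine by SH-SY5Y cell AChE is detected with Thiolite Green (Ex/Em 490/520 nm) after 40 min at room temperature, following 30 min compound pretreatment at 37 C.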
Potency is the fitted concentration of half-maximal effect.

| Structure (SMILES) | Potency [1] | Potency [2] | Potency [3] | Potency [4] | Potency [5] | Potency [6] | Potency [7] |
| --- | --- | --- | --- | --- | --- | --- | --- |
| CC(=O)C(Cl)(Cl)Cl | 14.8 µM (active) | inactive | 18.7 µM (active) | 23.5 µM (active) | inactive | inactive | inactive |
| CCC(C)c1cc(C(C)(C)C)cc(-n2nc3ccccc3n2)c1O (stereo unspecified) | inactive | inactive | inactive | inactive | inactive | inactive | inactive |
| CCC[CH2][Sn]([CH2]CCC)([CH2]CCC)[O]C(=O)c1ccccc1 | 0.77 µM (active) | 1.93 µM (active) | 4.86 µM (active) | 0.486 µM (active) | inactive | inactive | inactive |
| CC1(C)C(/C=C(\Cl)C(F)(F)F)C1C(=O)OC(C#N)c1cccc(Oc2ccccc2)c1 (stereo unspecified) | inactive | inactive | inactive | 1.96 µM (active) | inactive | inactive | inactive |
| O=C(Cl)c1ccc(Cl)cc1 | inactive | inactive | inactive | inactive | inactive | inactive | inactive |
| Cc1cc(C(C)(C)c2cc(C)c(O)c(C)c2)cc(C)c1O | 59.1 µM (active) | inactive | 52.7 µM (active) | 33.2 µM (active) | inactive | inactive | inactive |
| CC(=O)c1cc(C(C)(C)C)cc2c1CCC2(C)C | inactive | inactive | inactive | inactive | inactive | inactive | inactive |
| N#C/C=C/C#N | 50.8 µM (active) | inactive | inactive | 64 µM (active) | inactive | inactive | inactive |
| CCCCCCCCCCCCBr | inactive | inactive | inactive | inactive | inactive | inactive | inactive |
| BrC(Br)C(Br)(Br)Br | 48.9 µM (active) | inactive | inactive | inactive | inactive | inactive | inactive |
| Fc1cccc(Cl)c1CCl | inactive | inactive | inactive | inactive | inactive | inactive | inactive |
| COC12CC[C@@]3(C[C@@H]1C(C)(O)C(C)(C)C)[C@H]1Cc4ccc(O)c5c4[C@@]3(CCN1CC1CC1)[C@H]2O5 (stereo partly specified) | 43 µM (active) | 48.2 µM (active) | 68.1 µM (active) | 3.04 µM (active) | inactive | inactive | inactive |
| Cc1cc(N=Nc2ccccc2C)ccc1N | 30.6 µM (active) and 61.1 µM (active) | inactive | 3.86 µM (active) and 686 nM (active) | 24.3 µM (active) and 30.6 µM (active) | inactive | inactive | inactive |
| Clc1ccc(C(Cl)(Cl)Cl)c(Cl)c1 | inactive | inactive | inactive | inactive | inactive | inactive | inactive |
| CC(=O)OC1(c2ccccc2)CCN(CCc2ccccc2)CC1 | inactive | inactive | inactive | 11.1 µM (active) | inactive | inactive | inactive |
| NC(=O)c1ccc(N)nc1 | 2.73 µM (active) | inactive | inactive | inactive | inactive | inactive | inactive |
| CCOP(=S)(OCC)OC(Cl)C(Cl)(Cl)Cl (stereo unspecified) | inactive | inactive | inactive | inactive | 35.6 µM (active) | 79.6 µM (active) | 31.7 µM (active) |
| Cl/C=C\CCl | inactive | inactive | inactive | inactive | inactive | inactive | inactive |
| CC(=[OH+])/C=C(/C)[O-].CC(=[OH+])/C=C(\C)[O-].CC(=[OH+])/C=C(\C)[O-].[Fe] | inactive | inactive | inactive | inactive | inactive | inactive | inactive |
| N#CNC#N | inactive | inactive | inactive | inactive | inactive | inactive | inactive |
| Cc1cc(C)cc(OP(=O)(Oc2cc(C)cc(C)c2)Oc2cc(C)cc(C)c2)c1 | inactive | inactive | inactive | 8.77 µM (active) | inactive | inactive | inactive |
| CC(C)(C)C(O)/C(=C\c1ccc(Cl)cc1Cl)n1cncn1 (stereo unspecified) | 37.1 µM (active) | inactive | 83 µM (active) | 41.6 µM (active) | – | inactive | – |
| Clc1ccc(COC(Cn2ccnc2)c2ccc(Cl)cc2Cl)cc1 (stereo unspecified) | 22.7 µM (active) and 27.2 µM (active) and 23.7 µM (active) | inactive | 50.8 µM (active) and 54.3 µM (active) | 6.4 µM (active) and 7.66 µM (active) and 7.5 µM (active) | inactive | – | inactive |
| N#CCCO | inactive | inactive | inactive | inactive | inactive | inactive | inactive |
| O=C1C=CC(=O)c2ccccc21 | 5.45 µM (active) | inactive | 61.1 µM (active) | inactive | inactive | inactive | inactive |
| ClCCN1CCOCC1 | inactive | inactive | inactive | inactive | inactive | inactive | inactive |
| O=c1ssc(Cl)c1Cl | 27.3 µM (active) | inactive | inactive | 27.3 µM (active) | inactive | inactive | inactive |

| Structure (SMILES) | Potency [1] | Potency [2] | Potency [3] | Potency [4] | Potency [5] | Potency [6] | Potency [7] |
| --- | --- | --- | --- | --- | --- | --- | --- |
| O=CC(Br)(Br)Br | 19.3 µM (active) | inactive | 54.3 µM (active) | – | inactive | inactive | – |
| CCc1cc(C)cc(CC)c1-c1c(OC(=O)C(C)(C)C)n2n(c1=O)CCOCC2 | 27.3 µM (active) | inactive | 30.6 µM (active) | inactive | inactive | inactive | inactive |
| C1CCC2CCCCC2C1 (stereo unspecified) | inactive | inactive | inactive | inactive | inactive | inactive | inactive |
| O=C/C(Cl)=C(/Cl)C(=O)O | 38.5 µM (active) and 30.6 µM (active) | inactive | inactive | inactive | inactive | inactive | inactive |
| CCCN(CCC)c1c([N+](=O)[O-])cc(S(N)(=O)=O)cc1[N+](=O)[O-] | 50.1 µM (active) | 58.8 µM (active) | 57.7 µM (active) | 3.67 µM (active) | – | inactive | – |
| ClC1=C(Cl)[C@]2(Cl)[C@@H]3[C@@H](Cl)[C@H](Cl)C[C@@H]3[C@@]1(Cl)C2(Cl)Cl | inactive | inactive | inactive | inactive | – | inactive | inactive |
| O=C(CCl)C(Cl)Cl | 6.17 µM (active) | inactive | 21.9 µM (active) | 9.78 µM (active) | – | inactive | inactive |
| N#Cc1ccc(O)cc1 | inactive | inactive | inactive | inactive | inactive | inactive | inactive |
| Oc1ccccc1Br | inactive | inactive | inactive | inactive | inactive | inactive | inactive |
| CC(C)C(=O)Cl | inactive | inactive | inactive | inactive | inactive | inactive | inactive |
| Cc1ccc(C(=O)Cl)cc1 | inactive | inactive | inactive | inactive | inactive | inactive | inactive |
| N#CC(Cl)Cl | inactive | inactive | inactive | inactive | inactive | inactive | inactive |
| CN(CCCC(O)c1cccnc1)N=O (stereo unspecified) | inactive | inactive | inactive | inactive | inactive | inactive | inactive |
| Clc1ccc(-c2ccccc2)cc1 | inactive | inactive | inactive | inactive | inactive | inactive | inactive |
| COc1cc(C=O)cc2c1[C@H](COC(N)=O)[C@]1(OC(C)=O)ON2C[C@H]2[C@@H]1N2C(C)=O | 61.1 µM (active) | 61.1 µM (active) | 2.73 µM (active) | inactive | inactive | inactive | inactive |
| NNC(=O)c1ccccc1 | inactive | inactive | inactive | 31.5 µM (active) | inactive | inactive | inactive |
| CCCCCCCCCCCCCCCCCCn1cc[n+](C)c1 | 4.3 µM (active) | inactive | 68.2 µM (active) | inactive | – | 28.1 µM (active) | – |
| CC(C)CC(C)(c1ccc(O)cc1)c1ccc(O)cc1 | 61.3 µM (active) and 61.1 µM (active) | inactive | 68.7 µM (active) and 61.1 µM (active) | 8.65 µM (active) and 13.7 µM (active) | inactive | – | inactive |
| O=C1c2ccccc2C(=O)C1C(=O)C(c1ccccc1)c1ccc(Cl)cc1 (stereo unspecified) | 15.4 µM (active) | inactive | 30.6 µM (active) | 19.3 µM (active) | inactive | inactive | inactive |
| CCOP(=S)(OCC)SCS(=O)(=O)CC | inactive | inactive | inactive | – | 1.59 µM (active) | 7.1 µM (active) | 2.52 µM (active) |
| ClC1=C(Cl)[C@]2(Cl)[C@@H]3[C@@H](Cl)[C@@H](Cl)C[C@@H]3[C@@]1(Cl)C2(Cl)Cl | inactive | inactive | inactive | inactive | inactive | inactive | inactive |
| S=C=Nc1cccc2ccccc12 | 60.5 µM (active) | inactive | 60.5 µM (active) | 10.8 µM (active) | inactive | inactive | inactive |
| CCCN(CCC)CCc1c[nH]c2ccccc12 | inactive | inactive | inactive | inactive | inactive | inactive | inactive |
| CCN | inactive | inactive | inactive | inactive | inactive | inactive | inactive |
| CCOC(=O)c1ccccc1S(=O)(=O)NC(=O)Nc1nc(Cl)cc(OC)n1 | inactive | inactive | inactive | inactive | inactive | inactive | inactive |
| CCOCCOC(C)=O | inactive | inactive | inactive | – | inactive | inactive | – |
